We go through 40 compounds from PubChem BioAssay AID720518 (National Center for Advancing Translational Sciences (NCATS), 2013).

This experiment is described as follows: qHTS for Inhibitors of Cell Surface uPA Generation: Wild-type Protective Antigen (WT-PrAg) Counterscreen for Cherry-picked Compounds. Particulars: cells, WT protective antigen toxicity counterscreen; series mostly up to 115 µM. Background: In qHTS, concentration-response curves come from the screen itself.

Results filed as inconclusive are left out. Where a call stands in place of a potency, no number is given. Activity calls are given as the source filed them. The call rests on the fitted dose curve.

On to `O=C(NCC1CCCO1)c1c(O)c2cccc3c2n(c1=O)CCC3` (stereo not given), for which the Potency result is “inactive”.
`c1cncc(C2CCCCN2)c1` (stereo not given): the Potency result is “inactive”.
For `COC(=O)COc1cc2ccccc2cc1C(=O)Nc1ccccc1`, the Potency entry is “inactive”.
Regarding `Cn1c(SCC(=O)NCCc2ccccc2)ncc(C(=O)Nc2ccc(F)cc2)c1=O`, the Potency result is “inactive”.
As for `CNS(=O)(=O)c1cc(-c2nnc(Nc3ccc(CC(N)=O)cc3)c3ccccc23)ccc1C`, the Potency entry was “inactive”.
In the case of `CCC1=NN(C(=O)C(=O)Nc2ccc(OC)cc2)C(O)(C(F)(F)F)C1` (stereo not given), the Potency result is “inactive”.
In the case of `O=C(c1cc([N+](=O)[O-])cc([N+](=O)[O-])c1)N(c1ccccn1)c1ccccn1`, the Potency entry is “inactive”.
With `COc1ccc(C2C(C(=O)c3ccc(C)o3)=C(O)C(=O)N2CC2CCCO2)cc1OC` (stereo not given) the entry was “inactive”; with `Cc1nc(NC(=O)COC(=O)CCc2ccccc2)c(Cl)cc1Cl`, “inactive”.
Consider `Cc1cccc(N2C(=O)N3[C@H](c4ccc(F)cc4)[C@@H]4C(=O)N(C5CCCCC5)C(=O)[C@@H]4[C@]3(Cc3ccc(Cl)cc3)C2=O)c1`, for which the Potency entry was “inactive”.
For `CCOC(=O)C1CCN(C(=O)COC(=O)c2c(C)c(CC)nc3ccccc23)CC1`, the Potency result is “inactive”.
`Cc1cccc(NC(=O)c2cc3c(=O)n4ccccc4nc3s2)c1`: the Potency result was “inactive”.
With `COc1ccc2nc(C)cc(Nc3ccccc3O)c2c1`, the Potency entry was “inactive”.
Take `N#Cc1ccccc1Sc1ccccc1C(=O)Nc1ccc(Br)cc1`: the Potency result was “inactive”.
The value for `Cc1ccccc1C(=O)NCC(=O)Nc1ccc(C)c(S(=O)(=O)N2CCCCCC2)c1` was “inactive”; that for `COc1ccc(-c2cc(-c3ccccc3)nc3ncnn23)cc1` was “inactive”.
As to `CC(C)c1ccc(SCc2noc(C(=O)NCC3CCCO3)c2C(=O)O)cc1` (stereo not given), the Potency result was “inactive”.
Take `CCN(CC)CCCn1c2c(c(SCC(=O)Nc3cccc4ccccc34)nc1=O)CCC2`: the Potency result is “inactive”.
Regarding `O=C(NCCCN1CCCC1=O)c1cccc(Oc2ccccc2)c1`, the Potency result was “inactive”.
With `CCOC(=O)C1=C(CN2CCN(C(=O)c3ccco3)CC2)NC(=O)NC1c1ccccc1` (stereo not given), the Potency entry was “inactive”.
`COc1ccc(OC)c(S(=O)(=O)N2CCN(Cc3ccccc3)CC2)c1`: the Potency entry is “inactive”.
Regarding `COc1ccc(C(=O)c2sc(Nc3ccccc3)nc2N)cc1`, the Potency result is “inactive”.
Regarding `CCc1ccccc1N1C(=O)CC(Sc2nccc(C)n2)C1=O` (stereo not given), the Potency entry is “inactive”.
With `COc1ccc(CCNC(=O)Cn2c(=O)n(-c3cc(F)ccc3F)c(=O)c3sccc32)cc1OC` the entry was “inactive”; with `O=C(NNC(=O)c1ccc2ccccc2c1)Nc1ccc(F)cc1`, “inactive”.
As to `CCCCCCCCCOC(=O)C1N2C(=O)[C@@H](NC(=O)COc3ccccc3)[C@H]2SC1(C)C` (stereo not given in full), the Potency result is “inactive”.
`COc1ccc(/C=C/C(=O)Nc2ccccc2Cl)cc1S(=O)(=O)N1CCOCC1`: the Potency entry is “inactive”.
As to `O=C(Cc1ccc(Cl)cc1)c1c[nH]c(C(=O)NCCCn2ccnc2)c1`, the Potency entry is “inactive”.
As to `Cc1cc(C)c(S(=O)(=O)N2CCCOC2CNC(=O)C(=O)NCc2cccs2)c(C)c1` (stereo not given), the Potency entry was “inactive”.
Turning to `COc1ccccc1CNC(=O)CCCn1nc(C)c2c(C)n(-c3ccccc3)nc2c1=O`, the Potency result is “inactive”.
Take `Cc1cc(=O)[nH]c(=S)[nH]1`: the Potency result was “inactive”.
For `COc1ccccc1C(=O)NCc1ccccc1`, the Potency result was “inactive”.
Regarding `COCCNC(=O)C(c1c[nH]c2ccccc12)N(C(=O)c1snc(C(N)=O)c1N)c1cccc(OC)c1` (stereo not given), the Potency result is “inactive”.
In the case of `COC(=O)[C@H](CC(C)C)N(Cc1ccccc1)S(=O)(=O)N(Cc1ccc(OC)cc1)[C@@H](CC(C)C)C(=O)OC`, the Potency entry is “inactive”.
With `COc1cccc(NC(=O)CSc2nc3ncc(Br)cc3[nH]2)c1`, the Potency result is “inactive”.
For the compound `N#C/C(N=Nc1ccccc1O)=N\Nc1ccccc1O`, the Potency result was “inactive”.
As for `C#CCOCCOCCOCCNc1nc(N2CCOCC2)nc(N2CCN(C(=O)[C@H](CCC(=O)O)n3cc([C@@H](N)CCCCN)nn3)CC2)n1`, the Potency entry was “inactive”.
For the compound `COCc1cc(C)nc2sc(C(=O)Nc3nccs3)c(N)c12`, the Potency entry was “inactive”.
In the case of `CCC(CC)Nc1ccc(C(CC(N)=O)NC(=O)Cc2ccc(Br)cc2)cc1[N+](=O)[O-]` (stereo not given), the Potency result is “inactive”.
As to `CCCS(=O)(=O)c1ccc(COC(=O)Cc2ccc([N+](=O)[O-])cc2)cc1`, the Potency entry was “inactive”.
